The subject of assay [1] is Wnt5a (protein binding on small-molecule microarray). In words: small molecules binding Wnt5a protein – biophysical, small-molecule microarray, 635/667 nm fluorescence, primary screen (AID 1142).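 Further: fluorescence read at 667 nm with signal to noise per printed feature.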 Conditions: 635 nm fluorescence, higher = more signal.
Assay [2] can be described thus: ATP-based viability of Huh7 replicon cells – cell-based, CellTiter-Glo luminescence, basal, 48 h, cytotoxicity control for HCV replication inhibitor project, primary screen (AID 1143).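 Further: Huh7 hepatoma cells carrying a hepatitis C replication reporter with no stimulus; test concentration not given here.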 Conditions: higher = more signal, called active from +8 up or from −8 down. For orientation: Replicon systems follow genome replication, usually without infectious particles.
The nature of assay [3]: Pseudomonas biofilm growth suppression – PAO1 strain, BacTiter-Glo luminescence, LB-PBS, primary screen (AID 1144). Conditions: P. aeruginosa PAO1 biofilm, 12 h, higher = more signal.
Assay [4] can be described thus: basal CRE-LacZ reporter activity in PC12 – cell-based, unstimulated, primary screen (AID 1145). Conditions: no forskolin, luminescence, 4.5 h, higher = more signal, called active from +8 up or from −8 down.
The nature of assay [5]: forskolin-driven CRE-LacZ activity in PC12 – cell-based, CRE-LacZ reporter, forskolin-stimulated, primary screen (AID 1146).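 Further: PC12 cells with 6xCRE LacZ reporter stimulated by forskolin 10 µM; beta-galactosidase reporter signal reflecting CREB driven transcription.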 Conditions: luminescence, 4.5 h, higher = more signal, called active from +8 up or from −8 down.
Assay [6] addresses Streptavidin (Streptomyces avidinii) (UniProt P22629). In words: compounds binding control protein streptavidin – biophysical, small-molecule microarray, 635/667 nm fluorescence, artefact control for SMM compound annotation, primary screen (AID 1147).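 Further: signal reflects streptavidin binding to arrayed compounds as a control protein.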 The conditions noted are these: higher = more signal.
The nature of assay [7]: probe aInhba binding on compound microarray – biochemical, small-molecule microarray, 635/667 nm fluorescence, primary screen (AID 1148).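 Further: score merges 667nm spot fluorescence with signal-to-noise for antibody binding to printed compounds.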 Conditions: higher = more signal.
The target of assay [8] is Torsin-1A (Homo sapiens) (UniProt O14656). In words: TOR1A wild-type binding on microarray – cell lysate, small-molecule microarray, lysate, 635/667 nm, primary screen (AID 1149). Conditions: COS7 hTOR1A-WT lysate, 635 nm fluorescence, higher = more signal.
For assay [9] the target is unchanged. Description: torsin A mutant lysate binding on microarrays – cell lysate, small-molecule microarray, COS7 lysate, 635/667 nm fluorescence, primary screen (AID 1150).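 Further: score pools 667 nm emission and signal to noise measuring lysate protein binding.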 Conditions: COS7 hTOR1A mutant lysate, 635 nm fluorescence, higher = more signal.
Assay [10] relates to Sonic hedgehog protein (Shh). Description: Sonic hedgehog microarray binding compounds – biochemical, small-molecule microarray, 635/667 nm fluorescence, primary screen (AID 1151).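 Further: Shh protein binding to compounds spotted on small-molecule microarray slides; score combines spot fluorescence intensity with signal-to-noise across triplicate slides.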 The conditions noted are these: 635 nm fluorescence, higher = more signal.

Activity calls are given as the source filed them. Unless noted, how the calls were made is not given here.

Chain of Streptavidin (Streptomyces avidinii) (P22629 whole entry, looked up): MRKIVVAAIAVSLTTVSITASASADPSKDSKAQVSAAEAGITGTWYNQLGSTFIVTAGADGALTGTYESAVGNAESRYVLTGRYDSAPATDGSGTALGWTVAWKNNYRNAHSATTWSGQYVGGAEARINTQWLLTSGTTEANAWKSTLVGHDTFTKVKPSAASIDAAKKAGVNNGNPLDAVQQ
Chain of Torsin-1A (Homo sapiens) (O14656 whole entry, looked up): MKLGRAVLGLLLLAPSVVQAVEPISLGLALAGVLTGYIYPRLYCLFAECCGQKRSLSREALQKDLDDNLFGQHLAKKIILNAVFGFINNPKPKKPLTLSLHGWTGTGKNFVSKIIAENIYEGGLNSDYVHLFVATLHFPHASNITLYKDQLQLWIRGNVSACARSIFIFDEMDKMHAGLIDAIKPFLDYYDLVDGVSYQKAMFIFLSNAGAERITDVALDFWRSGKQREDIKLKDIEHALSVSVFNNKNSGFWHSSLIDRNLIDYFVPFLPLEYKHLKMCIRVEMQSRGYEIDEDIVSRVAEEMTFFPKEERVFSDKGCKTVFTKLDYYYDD

For the molecule `CC(CCN1CCCCc2nc(C)c(C)cc21)=NO[C@H](C)c1cn([C@H](CO)Cc2ccccc2)nn1`, the composite z-score in [1] is 0.101; in assay [6], 0.0378; in assay [7], -0.256; with Torsin-1A (Homo sapiens) [8], 2.04; with Torsin-1A (Homo sapiens) [9], 0.164; in assay [10] it was 1.32. For the same molecule, the z-score was -1.11 (inactive) in assay [2], 0.0152 (inactive) in assay [3], 2.24 (inactive) in assay [4] and 0.743 (inactive) in [5].

Turning to `Cc1cc2c(nc1C)CCCCN2CC(C)ON=C1[C@H]2CCn3c(=O)n(-c4ccccc4)c(=O)n3[C@H]2[C@H](O)[C@@H]2O[C@H]12` (stereo not given in full), the composite z-score in assay [1] is 0.384; in [6] it was -0.251; in assay [7], -0.125; with Torsin-1A (Homo sapiens) [8] it was -0.0459; in the assay with Torsin-1A (Homo sapiens) [9] it was -0.136; in assay [10], 0.829. Besides, the z-score in [2] is -0.299 (inactive); in [3] it was 0.888 (inactive); in assay [4], -1.21 (inactive); in assay [5], -0.379 (inactive).

Regarding `CO[C@@H]1COC(=O)[C@@H]2CCCN2C(=O)[C@@H](C)COC(=O)CC=C[C@H]1C`, the composite z-score in assay [1] is 0.667; in [6] it was 0.119; in assay [7], -0.0427; with Torsin-1A (Homo sapiens) [8], 0.826; with Torsin-1A (Homo sapiens) [9], 0.962; in [10], 0.895. Moreover, the z-score in [2] was -0.193 (inactive); in [3], -1.09 (inactive); in assay [4], 1.03 (inactive); in assay [5], 0.828 (inactive).

Regarding `CO[C@H]1COC(=O)[C@@H](C)COC(=O)[C@H](COCc2ccccc2)NC(=O)CC=C[C@H]1C`, the composite z-score is -0.171 in assay [1]; -0.807 in assay [6]; -0.203 in [7]; 0.436 with Torsin-1A (Homo sapiens) [8]; 0.491 in the assay with Torsin-1A (Homo sapiens) [9]; 1.88 in [10]. The z-score in assay [2] was 0.27 (inactive); in assay [3] it was -1.04 (inactive); in [4] it was -0.567 (inactive); in [5], -0.985 (inactive).

For the molecule `CCOC(=O)[C@H](Cc1ccccc1)NC(=O)CCC1CC(OC(=O)NCc2ccc3c(c2)OCO3)CC2(CCCC(COC(=O)NCCC(C)C)O2)O1` (stereo not given in full), the composite z-score is 0.403 in assay [1]; 0.789 in assay [6]; 0.0471 in [7]; 0.399 with Torsin-1A (Homo sapiens) [8]; 0.418 with Torsin-1A (Homo sapiens) [9]; 1.74 in assay [10]. The z-score in [2] is -1.05 (inactive); in [3], -0.749 (inactive); in [4], -0.254 (inactive); in assay [5], 0.0924 (inactive).

Regarding `CO[C@H]1COC(=O)[C@@H]2CCCN2C(=O)CC=C[C@@H](C)[C@H](OC)COC(=O)[C@@H](OCc2ccccc2)C=C[C@@H]1C`, the composite z-score in assay [1] is -0.0628; in [6] it was -0.0601; in [7] it was -0.407; with Torsin-1A (Homo sapiens) [8] it was 1.32; with Torsin-1A (Homo sapiens) [9], 0.855; in [10], 1.89. The z-score in assay [2] was -3.36 (inactive); in assay [3], -0.576 (inactive); in [4], 1.15 (inactive); in [5] it was -0.166 (inactive).

For `COC(=O)CC=C[C@@H](C)[C@@H](C=NO[C@H](C)c1cn([C@@H]2COC[C@H]2O)nn1)NS(=O)(=O)c1ccc(C)cc1`, the composite z-score is -0.0155 in [1]; -0.262 in assay [6]; 0.0173 in assay [7]; 0.68 with Torsin-1A (Homo sapiens) [8]; 0.429 with Torsin-1A (Homo sapiens) [9]; 0.691 in assay [10]. Further, the z-score in [2] is 0.23 (inactive); in [3], -0.668 (inactive); in assay [4], 1.08 (inactive); in assay [5], -0.112 (inactive).

`CO[C@H]1COC(=O)[C@@H](Cc2ccccc2)NC(=O)[C@@H](C)COC(=O)CCC[C@@H]1C`: the composite z-score in assay [1] was 0.0124; in assay [6], -0.343; in assay [7] it was -0.285; with Torsin-1A (Homo sapiens) [8], 0.656; with Torsin-1A (Homo sapiens) [9], 0.187; in assay [10] it was 0.787. In addition, the z-score in assay [2] was -0.382 (inactive); in assay [3] it was -0.0381 (inactive); in assay [4], -1.21 (inactive); in [5], -0.596 (inactive).

For `CC(C)=CCCC(C)=CCON=C1C[C@@H](O)[C@@H](O)[C@@H]2[C@@H]3C(=O)N(Cc4ccccc4)C(=O)[C@@H]3CC[C@@H]12`, the composite z-score in assay [1] was 0.292; in [6], -0.0277; in [7], -0.157; with Torsin-1A (Homo sapiens) [8] it was 0.925; in the assay with Torsin-1A (Homo sapiens) [9] it was 0.293; in assay [10] it was 1.88. Further, the z-score in assay [2] is 0.18 (inactive); in [3], 0.603 (inactive); in [4], -0.478 (inactive); in assay [5], -0.0093 (inactive).

For the molecule `COc1ccc(O[C@H]2C=C[C@@H](c3ccccc3)O[C@@H]2COC(=O)CCC(C)=NOC(C)CN2CCCc3nc(C)c(C)cc32)cc1` (stereo not given in full), the composite z-score in assay [1] was 0.162; in assay [6], 0.629; in assay [7], -0.12; with Torsin-1A (Homo sapiens) [8], 0.0595; in the assay with Torsin-1A (Homo sapiens) [9], 0.486; in [10], 1.01. Further, the z-score was -0.61 (inactive) in assay [2], -0.34 (inactive) in assay [3], 0.448 (inactive) in [4] and -0.507 (inactive) in [5].

For `CC(CCN1CCCCc2nc(C)c(C)cc21)=NOC[C@@H](O)COCc1ccco1`, the composite z-score in assay [1] is 0.59; in [6] it was -0.555; in assay [7], -0.15; in the assay with Torsin-1A (Homo sapiens) [8], 3.74; with Torsin-1A (Homo sapiens) [9] it was 3.23; in assay [10] it was 2.31. The z-score was 0.159 (inactive) in [2], 0.676 (inactive) in assay [3], 0.662 (inactive) in [4] and 0.758 (inactive) in assay [5].

With `COc1ccc(O[C@H]2C=C[C@@H](c3ccccc3)O[C@@H]2CON=C2[C@H]3CCn4c(=O)n(-c5ccccc5)c(=O)n4[C@H]3[C@H](O)[C@@H]3O[C@H]23)cc1`, the composite z-score in [1] is 0.185; in [6] it was 0.836; in assay [7] it was -0.2; with Torsin-1A (Homo sapiens) [8], 0.0461; in the assay with Torsin-1A (Homo sapiens) [9], 0.066; in assay [10], 0.536. For the same molecule, the z-score in [2] is -1.53 (inactive); in assay [3], 1.92 (inactive); in assay [4], 0.834 (inactive); in assay [5], -0.016 (inactive).

As to `C[C@@H](c1ccccc1)N1C(=O)[C@H]2[C@H]3[C@H](O)[C@H](O)CC(=O)[C@H]3CC[C@H]2C1=O`, the composite z-score was 0.0027 in assay [1]; 0.182 in assay [6]; -0.145 in assay [7]; 0.0683 with Torsin-1A (Homo sapiens) [8]; 0.452 with Torsin-1A (Homo sapiens) [9]; 0.374 in [10]. In addition, the z-score in assay [2] was -0.273 (inactive); in [3], 0.257 (inactive); in [4], -0.113 (inactive); in assay [5], 0.209 (inactive).

In the case of `C[C@@H](c1ccccc1)N1C(=O)[C@H]2[C@H]3[C@H](O)[C@H](O)CC(=NOCc4ccccc4)[C@H]3CC[C@H]2C1=O`, the composite z-score is -0.0159 in [1]; 0.587 in assay [6]; -0.183 in [7]; -0.0911 with Torsin-1A (Homo sapiens) [8]; 0.651 with Torsin-1A (Homo sapiens) [9]; 0.378 in assay [10]. Besides, the z-score was -0.416 (inactive) in [2], 0.576 (inactive) in [3], 0.0687 (inactive) in [4] and 0.0517 (inactive) in assay [5].

For the molecule `COc1cccc([C@H]2Oc3ccc(OC)cc3C(=NOC[C@@H](C)[C@H](OCc3ccccc3)C(C)C)[C@@H]2O)c1`, the composite z-score in [1] was 0.276; in assay [6], -0.234; in assay [7], -0.106; with Torsin-1A (Homo sapiens) [8], 0.577; with Torsin-1A (Homo sapiens) [9], 0.83; in [10], 0.115. The z-score in assay [2] is -0.324 (inactive); in assay [3] it was 0.508 (inactive); in assay [4], 0.666 (inactive); in [5], 0.649 (inactive).
